Measurements: PubChem BioAssay AID1049 (The Scripps Research Institute Molecular Screening Center, 2008)
The whole screen tested about 200,000 compounds, of which about 780 (0.39%) were called active. This is one part of a sample in which actives are shown more often than they occur. Unmarked numbers belong to inactive results. Rule as the data show it: active = TR-FRET ratio above about 2000; inactive = the rest.

Experiment: TR-FRET signal artefacts, primary screen, artefact control for PPARgamma SRC-2 agonist project, biochemical (AID 1049)
Details: TR-FRET artefact counter-screen; at 8 µM; active compounds read high

Row | SMILES | TR-FRET ratio
1 | O=C(Nc1cccc(O)c1)c1ccc(C(=O)c2ccccc2)o1 | 1480
2 | Brc1ccc(C2CC(c3ccccc3)=Nc3ccccc3N2)cc1 (stereo not drawn) | 1550
3 | Cc1nc(-c2ccccc2)sc1-c1nc(-c2ccccc2)ncc1S(=O)(=O)c1ccccc1 | 1980 (active)
4 | COc1cc2c(cc1OC)C(C(C)C)=NC(C)(C)C2 | 1430
5 | Cc1cc(C)c(NC(=O)CS(=O)CC(=O)Nc2cccnc2)c(C)c1 (stereo not drawn) | 1340
6 | COc1cc(C2C(C(=O)c3ccc(C)o3)=C(O)C(=O)N2Cc2cccnc2)ccc1O (stereo not drawn) | 1570
7 | COc1ccc(CSc2nc(N3CCOCC3)c3c(c2C#N)CC(C)(C)OC3)cc1 | 1500
8 | Cc1cccc(N2CCN(C(=O)c3cccc(S(=O)(=O)N4CCc5ccccc5C4)c3)CC2C)c1 (stereo not drawn) | 1420
9 | Cc1cc(C)nc(/N=C2\NC(=O)CC(C(=O)O)N2c2ccc(Cl)cc2Cl)n1 (stereo not drawn) | 1590
10 | CCN(C(=O)COc1cccnc1[N+](=O)[O-])C1CCS(=O)(=O)C1 (stereo not drawn) | 1550
11 | CC(C)(C)N(CC#CCC(O)(c1ccccc1)C1CCCC1)CCO (stereo not drawn) | 1230
12 | Cc1cc(NC(C)C)n2c(nc3ccccc32)c1C#N | 1630
13 | Cc1cc(C)c2c(NC(=O)C3CC3)nn(C)c2n1 | 1370
14 | O=S(=O)(/N=C(/Nc1ccccc1)c1ccccc1)c1cccs1 | 1640
15 | Cc1ccc(-c2cc(C(=O)NCc3cn(C)nc3C)c3cc(Br)ccc3n2)cc1 | 2980 (active)
16 | O=C(COC(=O)c1c2c(nc3ccccc13)/C(=C\c1cccs1)CCC2)Nc1ccccc1Cl | 1590
17 | O=C(O)Cc1sc(-c2ccc(C(=O)O)cc2)nc1-c1ccccc1 | 1800
18 | COc1cc(OC)cc(C(=O)Nc2ccc(-c3nc4ccccc4o3)c(O)c2)c1 | 2300 (active)
19 | COc1ccc(/C=N/Nc2ncnc3sc4c(c23)CCCC4)cc1O | 1360
20 | COC(=O)[C@@H]1CC[C@H](C)[C@@H](c2ccc(C)cc2)N1C(=O)c1ccc(/C=N/O[C@H](C)c2cn([C@@H]3COC[C@H]3O)nn2)cc1 | 1550
21 | C/C=C(\C)C(=O)NCCN1C2=NC[C@H](Cc3ccc(O)cc3)N2C[C@@H]1Cc1ccc(OC)cc1 | 1390
22 | Cc1ccc(NC(=O)COc2ccc(-n3ccnc3)cc2)cc1Cl | 1510
23 | Cc1cc(C)c2c(c1)cc(C)c1nnc(SCC(=O)Nc3cc(C)on3)n12 | 1970 (active)

Row | SMILES | TR-FRET ratio
24 | CNc1nccc(-c2ccc(Cl)cc2)c1C#N | 1580
25 | Cc1cc(OCCCN2CCN(Cc3ccccc3)CC2)ccc1[N+](=O)[O-] | 2000 (active)
26 | CC(O)c1cccc(NC(=O)Cc2cccc3ccccc23)c1 (stereo not drawn) | 1490
27 | Cc1ccc(C(=O)O)cc1N1C(=O)CCCC1=O | 1430
28 | Cc1c(Cc2ccccc2)c(=O)oc2cc(OCC(N)=O)ccc12 | 1400
29 | CC(=O)Oc1ccc2c(C)c(CC(C)O)c(=O)oc2c1 (stereo not drawn) | 1440
30 | CN1CCN(/N=C/c2ccc(C#N)cc2)CC1 | 1460
31 | CCN(CCn1cccn1)Cc1nc(-c2ccc(C(=O)OC)cc2)no1 | 1990 (active)
32 | CCOc1ccc(N2C(=O)Nc3ccccc3C2(O)C(=O)NCc2ccco2)cc1 (stereo not drawn) | 1700
33 | Cc1cc(=O)[nH]c(SCC(=O)N2c3ccccc3CC2C)n1 (stereo not drawn) | 1610
34 | COc1cc(/C=N/N=C(\N)c2nonc2N)cc(OC)c1OC | 1490
35 | CCCCN(C(=O)c1ccc(OC(F)(F)F)cc1)c1c(N)n(CCC)c(=O)[nH]c1=O | 1420
36 | O=C(NCc1ccco1)c1cc(-c2cccnc2)nc2ccc(Cl)cc12 | 1650
37 | COc1cc(SC#N)ccc1N=Cc1c(C)[nH]n(-c2ccc(C)cc2)c1=O | 1980 (active)
38 | CCCn1c(N)c(C(=O)CSc2nc3ccccc3c(=O)n2-c2ccc(OC)cc2)c(=O)[nH]c1=O | 1480
39 | CCn1c(=O)cc(SCC(=O)NCCC2=CCCCC2)c2ccccc21 | 1870
40 | Cn1c(=O)cc(SCC(=O)N2CCCC2)c2cc(Cl)ccc21 | 2940 (active)
41 | Cc1ccc(-c2nc(-c3cccnc3)sc2CC(=O)Nc2ccc(C)c(Cl)c2)cc1 | 2240 (active)
42 | COc1cc(C=O)c(Br)cc1OCC(=O)NCc1ccccc1 | 1530
43 | Cc1cc(NC(=O)CSc2nnc(Nc3ccccc3F)s2)no1 | 1500
44 | CSc1ncccc1C(=O)OCc1ccc(Br)cc1 | 1680
45 | c1ccc(CSc2ncnc3c2sc2nc(N4CCOCC4)c4c(c23)CCCC4)cc1 | 2910 (active)
46 | CCc1nnc(NS(=O)(=O)c2ccc(N=Cc3c(C)[nH]n(-c4ccc(C)cc4)c3=O)cc2)s1 | 1630

Row | SMILES | TR-FRET ratio
47 | Cn1c(-c2sccc2OCc2cccc(C(F)(F)F)c2)n[nH]c1=S | 1690
48 | N#Cc1ccc(-c2ccc(F)cc2)nc1Sc1ccccc1 | 1500
49 | CCN(CC)CCCNC(=O)CCc1ccccc1 | 1550
50 | N#Cc1c2c(c(-c3ccccc3)[nH]c1=O)CCCC2 | 1620
51 | CCC1CCCCN1C(=S)Nc1ccc(C(C)=O)cc1 (stereo not drawn) | 1340
52 | O=C(c1ccccc1Cl)N(Cc1ccccc1F)N1C(=O)CCCC1=O | 1650
53 | O=C(O)CC/C(=N\NC(=O)c1ccc(F)cc1)c1ccc(Br)cc1 | 1580
54 | COc1ccc(/C(O)=C2/C(=O)C(=O)N(c3nc(C)c(C)s3)C2c2ccco2)cc1 (stereo not drawn) | 2180 (active)
55 | CC(=O)c1cccc(CN2CCC(CO)(Cc3ccccc3)CC2)c1 | 1590
56 | O=C(c1ccc2ccccc2n1)N1CCN(c2ccccc2Cl)CC1 | 1700
57 | CC1Cc2ccccc2N1C(=O)c1cc2sccc2n1Cc1ccccc1 (stereo not drawn) | 1970 (active)
58 | COc1cccc(-c2ccc(SCC(=O)N3CCN(c4ccccc4)CC3)nn2)c1 | 1690
59 | CCOC(=O)N1CCC(NC(=O)COc2cc(=O)n(C)c3ccccc23)CC1 | 1480
60 | Cc1nc2ccccc2n1CC(=O)N/N=C/c1cccnc1 | 1640
61 | CCc1ccc(CN(C)Cc2nc(Cc3ccccc3)no2)nc1 | 1650
62 | CCCOc1ccc(C2C(C(=O)c3ccc(C)o3)=C(O)C(=O)N2CCCn2ccnc2)cc1 (stereo not drawn) | 2170 (active)
63 | C=CCNC(=O)CSc1nc2sc(C)c(C)c2c(=O)[nH]1 | 1430
64 | COc1ccc(OC)c(C(=O)CSc2nnc(-c3cccs3)o2)c1 | 1750
65 | CCCOc1ccc(N/C=C/C(=O)C(C)(C)C)cc1 | 1530
66 | CN(Cc1cccc2ncccc12)C(=O)CC1C(=O)NCCN1Cc1ccc(F)cc1 (stereo not drawn) | 1420
67 | CCOc1ncccc1C(=O)OCC(=O)NC1CC1 | 1600
68 | Cc1cccc2cc(CN(Cc3cccs3)C(c3nnnn3C3CCCC3)C(C)C)c(=O)[nH]c12 (stereo not drawn) | 1580
